Experimental data reported in PubChem BioAssay (NCI).
This is part of a sample that, as a whole, favours compounds with a hit. Of some 79,000 tested, about 15% had one in any assay. The source made the active and inactive calls. Cut-off read from the data, not from the text of the source: active = growth inhibition above about 70%; inactive = the rest.

Tests used:
[1] = NCI Yeast Anticancer Drug Screen. Data for the rad52 strain (AID 147);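 note: 0% = growth of vehicle-treated control cultures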; conditions: S. cerevisiae rad52 mutant growth inhibition, hits give high values
Outline: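 Screen used a yeast mutant impaired in DNA repair. After compound exposure, growth was measured. Values reflect inhibition compared with vehicle-treated cells.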

[2] = NCI Yeast Anticancer Drug Screen. Data for the wt1 strain (AID 149);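 note: 0% = growth of vehicle-treated wt1 cultures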; conditions: S. cerevisiae wt1 strain (SPY 50644) growth inhibition, hits give high values
Outline: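 Measured: growth of wt1 yeast under compound versus vehicle treatment, reported as inhibition.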

[3] = NCI Yeast Anticancer Drug Screen. Data for the rad50EPP+ strain (AID 151);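 note: 0% = growth of vehicle-treated control cultures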; conditions: S. cerevisiae rad50 mutant strain, hits give high values
Outline: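 Exposing the rad50EPP+ strain to each compound, growth was compared with vehicle-only cultures to give inhibition.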

[4] = NCI Yeast Anticancer Drug Screen. Data for the mgt1 strain (AID 153); conditions: S. cerevisiae mgt1 mutant growth inhibition, hits give high values
Outline: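 Genetically defined yeast (mgt1) treated with compound; inhibition of growth expressed against vehicle-treated controls.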

[5] = NCI Yeast Anticancer Drug Screen. Data for the rad50 strain (AID 155);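 note: 0% = growth of vehicle-only cultures of the same strain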; conditions: S. cerevisiae rad50 strain growth inhibition, hits give high values
Outline: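 Growth of the mutant yeast was measured after compound exposure and referenced to vehicle-treated cultures.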

[6] = NCI Yeast Anticancer Drug Screen. Data for the mec2-1 strain (AID 157); conditions: S. cerevisiae mec2-1 strain, hits give high values
Outline: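 Readout is yeast growth inhibition, normalised to vehicle-treated controls, in the mec2-1 strain exposed to compound.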

[7] = NCI Yeast Anticancer Drug Screen. Data for the rad14 strain (AID 159);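 note: 0% = growth of vehicle-treated control cultures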; conditions: S. cerevisiae rad14 strain growth inhibition, hits give high values
Outline: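 Here, inhibition of yeast growth was measured after compound exposure, using a strain with a genetic defect in DNA damage repair and vehicle-treated cultures as the reference.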

[8] = NCI Yeast Anticancer Drug Screen. Data for the sgs1 mgt1 strain (AID 161);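 note: 0% = growth of cultures given vehicle only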; conditions: S. cerevisiae sgs1 mgt1 strain, hits give high values
Outline: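 Compounds are added to genetically altered yeast, and growth is compared with cultures given vehicle alone to give percent inhibition.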

[9] = NCI Yeast Anticancer Drug Screen. Data for the CLN2oe strain (AID 163);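 note: 0% = growth of vehicle-only control cultures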; conditions: S. cerevisiae CLN2oe strain, hits give high values
Outline: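 Values reflect how much compound exposure reduced yeast growth, referenced to vehicle-exposed cells. Assay organism is a strain with a defined genetic change affecting cell-cycle control.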

[10] = NCI Yeast Anticancer Drug Screen. Data for the cln2 rad14 strain (AID 165);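 note: 0% = growth equal to vehicle treated cultures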; conditions: S. cerevisiae cln2 rad14 strain, hits give high values
Outline: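 Relative to vehicle controls, growth inhibition of compound-treated cln2 rad14 yeast was recorded.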

[11] = NCI Yeast Anticancer Drug Screen. Data for the bub3 strain (AID 167); conditions: S. cerevisiae bub3 mutant strain, hits give high values
Outline: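 Whole-cell yeast assay. The mutant strain was incubated with compounds, and growth inhibition was determined by comparison with vehicle-treated cells.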

[12] = NCI Yeast Anticancer Drug Screen. Data for the wt2 strain (AID 169);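 note: 0% = growth of vehicle-treated yeast cultures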; conditions: S. cerevisiae wt2 strain growth inhibition, hits give high values
Outline: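 Values express reduction in yeast growth under compound treatment, referenced to vehicle-treated cells.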

[13] = NCI Yeast Anticancer Drug Screen. Data for the mlh1 strain (AID 171);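 note: 0% = growth of vehicle-treated control cultures of the same strain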; conditions: S. cerevisiae mlh1 strain growth inhibition, hits give high values
Outline: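 Steps: expose the defined-mutant yeast strain to compound; expose a parallel culture to vehicle; measure growth; express compound effect as inhibition relative to the vehicle culture.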

[14] = NCI Yeast Anticancer Drug Screen. Data for the sgs1 strain (AID 173);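 note: 0% = growth of vehicle-only control cultures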; conditions: S. cerevisiae sgs1 mutant, hits give high values
Outline: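 Treat defined-mutant yeast with compound; measure growth; calculate inhibition relative to vehicle-treated cells.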

[15] = NCI Yeast Anticancer Drug Screen. Data for the mlh1 rad18 strain (AID 175); conditions: S. cerevisiae mlh1 rad18 strain growth inhibition, hits give high values
Outline: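 Test agents were incubated with a yeast strain of defined genotype (DNA damage repair defect). Inhibition of growth was derived by comparison with vehicle-exposed cultures.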

[16] = NCI Yeast Anticancer Drug Screen. Data for the rad18 strain (AID 177); conditions: S. cerevisiae rad18 mutant growth inhibition, hits give high values
Outline: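 A genetically defined yeast mutant impaired in DNA damage repair was treated with test compounds, then its growth was measured against cultures receiving vehicle alone.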

[17] = at 5.0 µM (retest, dose inferred, filed as 0.5)
[18] = at 50.0 µM (retest, dose inferred, filed as 5.0)

Measured: growth inhibition

O=C1Nc2ccc(Br)cc2C1=Nc1ccc2c(c1)OCO2
inactive: [1]; at 1.2 µM 10% | [1]; at 3.7 µM 8% | [1]; at 11.0 µM 3% | [1]; at 33.0 µM 10% | [1]; at 100.0 µM 2% | [2]; at 1.2 µM -12% | [2]; at 3.7 µM -3% | [2]; at 11.0 µM -12% | [2]; at 33.0 µM -12% | [2]; at 100.0 µM 2% | [3]; at 1.2 µM -34% | [3]; at 3.7 µM -37% | [3]; at 11.0 µM -45% | [3]; at 33.0 µM -35% | [3]; at 100.0 µM -48% | [4]; at 1.2 µM -9% | [4]; at 3.7 µM -32% | [4]; at 11.0 µM -15% | [4]; at 33.0 µM -15% | [4]; at 100.0 µM -30% | [5]; at 1.2 µM -29% | [5]; at 3.7 µM -26% | [5]; [17] 47% | [5]; at 11.0 µM -27% | [5]; at 33.0 µM -27% | [5]; [18] 60% | [5]; at 50.0 µM -9.9% | [5]; at 100.0 µM -10% | [6]; at 1.2 µM -59% | [6]; at 3.7 µM -27% | [6]; [17] 41% | [6]; at 11.0 µM -54% | [6]; at 33.0 µM -58% | [6]; [18] 56% | [6]; at 50.0 µM -5.95% | [6]; at 100.0 µM -40% | [7]; at 1.2 µM -38% | [7]; at 3.7 µM -29% | [7]; at 11.0 µM -32% | [7]; at 33.0 µM -21% | [7]; at 100.0 µM -33% | [8]; [17] -12% | [8]; [18] 8% | [8]; at 50.0 µM 9.4% | [9]; at 1.2 µM 13% | [9]; at 3.7 µM 15% | [9]; at 11.0 µM 16% | [9]; at 33.0 µM 17% | [9]; at 100.0 µM 21% | [10]; [17] 32% | [10]; [18] 26% | [10]; at 50.0 µM 7.55% | [11]; at 1.2 µM -26% | [11]; at 3.7 µM -22% | [11]; [17] 30% | [11]; at 11.0 µM -17% | [11]; at 33.0 µM 2% | [11]; at 50.0 µM 52.5% | [12]; at 1.2 µM 0% | [12]; at 3.7 µM -21% | [12]; at 11.0 µM -22% | [12]; at 33.0 µM -34% | [12]; at 100.0 µM -27% | [13]; at 1.2 µM -8% | [13]; at 3.7 µM -13% | [13]; at 11.0 µM -24% | [13]; at 33.0 µM -30% | [13]; at 100.0 µM -27% | [14]; at 1.2 µM -31% | [14]; at 3.7 µM -21% | [14]; at 11.0 µM -30% | [14]; at 33.0 µM -37% | [14]; at 100.0 µM -27% | [15]; [17] 33% | [15]; [18] 54% | [15]; at 50.0 µM 6.7% | [16]; at 1.2 µM -36% | [16]; at 3.7 µM -34% | [16]; at 11.0 µM -42% | [16]; at 33.0 µM -44% | [16]; at 100.0 µM -29%
active: [11]; [18] 73% | [11]; at 100.0 µM 86%
